# An excerpt weighted towards active compounds, which were near 1.7% of everything screened.
# 3CLpro inhibitor: SARS-CoV 3CLpro protease inhibition; inhibition, % at 6 µM; hit rate 0.14% among 290,000; recombinant SARS-CoV 3CLpro, quenched FRET peptide cleavage; AID 1706; in the data active means inhibition above about 12%
# Vc quorum ag: inducers of Vibrio cholerae quorum light production without autoinducers; V. cholerae BH1578 lux reporter, luminescence, 6 h; activation, % at 18.7 µM; hit rate 0.16% among 350,000; in the data active means activation mostly above about 9.7%, no sharp cut-off
# BJeLR lethal: kills HRASV12-expressing BJeLR cells | inhibition, % (no concentration beside the values) | AID 1554 | BJeLR (HRASV12) viability, CellTiter-Glo ATP luminescence, 48 h | hit rate 0.17% among 300,000; in the data active means inhibition above about 50%
# VHR inh abs: blocks human VHR1 dual specificity phosphatase. recombinant VHR phosphatase, pNPP absorbance. inhibition, % at 13.3 µM. hit rate 0.52% among 290,000. AID 1654. P51452; in the data active means inhibition above about 50%
# Target sequence (P51452 whole entry, looked up): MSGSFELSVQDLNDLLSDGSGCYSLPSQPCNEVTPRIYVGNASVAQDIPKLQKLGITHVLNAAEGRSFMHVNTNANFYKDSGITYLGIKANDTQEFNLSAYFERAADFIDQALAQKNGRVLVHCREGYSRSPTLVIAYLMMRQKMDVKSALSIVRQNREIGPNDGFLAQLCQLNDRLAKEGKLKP
# MazEF act: MazEF (E. coli) toxin RNase activation; FAM/BHQ RNA-DNA oligo cleavage fluorescence, 5 h; activation, % at 20 µM; hit rate 0.32% among 350,000; in the data active means activation above about 50%
# Target sequence (P0AE70 whole entry, looked up): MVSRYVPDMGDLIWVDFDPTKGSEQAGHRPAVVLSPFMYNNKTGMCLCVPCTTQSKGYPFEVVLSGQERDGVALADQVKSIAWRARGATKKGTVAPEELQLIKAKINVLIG
# PfHsp40 yeast: restores yeast growth despite PfHsp40 toxicity; S. cerevisiae expressing PfHsp40, growth rescue, ATP luminescence; growth rescue, % at 12.5 µM; hit rate 0.68% among 340,000; AID 504582; in the data active means growth rescue above about 28%, passing the limit was not always enough;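 further: yeast W303a lacking pdr1 and pdr3 grown in galactose medium; growth measured after three days at 30 °C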
# The depositor's hits bear a star; i = inactive; / = not tested or not shown.
SMILES,3CLpro inhibitor,Vc quorum ag,BJeLR lethal,VHR inh abs,MazEF act,PfHsp40 yeast
CCCCOc1ccc(C(=O)Oc2ccc(C)nc2)cc1,-4.2,-0.2,3.0,-3.8,0.4,1.6
C=CC[C@@H](Cc1ccc(F)cc1)C(=O)OC[C@H]1CCCN1C(=O)[C@@H](CC=C)CC(=O)N[C@@H](CO)Cc1ccccc1,/,i,/,/,0.9,32.4*
CC(C)Oc1ccc(C2NC(=O)c3ccccc3O2)cc1 (configuration not stated),-3.0,1.7,-14.3,2.3,-0.5,-1.6
COCCCNC(=O)Cc1c(C)c2c(cc(C)c3c(C(C)(C)C)coc32)oc1=O,-0.2,-0.4,65.6*,-5.7,10.4,1.6
O=C(NCC1CC1(Cl)Cl)Nc1ccc(Cl)c(Cl)c1 (configuration not stated),-3.2,-0.5,-9.6,38.4,17.1,303.8*
CCc1ccc(N2CC(C(=O)OCC(=O)Nc3ccc(C#N)cc3)CC2=O)cc1 (configuration not stated),/,i,/,/,1.8,1.6
Cc1ccc(O)c(C2=NNC(O)(C(F)(F)F)C2)c1 (configuration not stated),2.8,i,4.4,-27.7,-8.5,38.9*
Cc1ccc(C(=O)NCC(=O)OCC(=O)N(CC(C)C)c2c(N)n(Cc3ccccc3)c(=O)[nH]c2=O)s1,/,i,/,/,6.2,/
O=C(NC1CCN(S(=O)(=O)c2ccc(F)cc2)CC1)c1ccc(F)cc1,-0.9,-0.3,5.8,55.7*,13.2,-0.1
CCOC(=O)N1CCN(CCCc2ccccc2)CC1,-1.5,-0.4,-4.8,13.6,-1.8,0.1
O=[N+]([O-])c1ccc(C2=NN(CCO)C(=Nc3ccc(OC(F)(F)F)cc3)SC2)cc1,3.9,i,-3.0,14.4,-10.5,52.7*
COc1cc(C(=O)N(Cc2ccccc2)c2cccc(C)c2)ccc1OC(F)F,-2.1,-0.2,-5.0,3.6,-8.7,8.9
COc1ccc(NC(=O)CN2CCN(CC(=O)Nc3ccc(F)cc3F)CC2)cc1,-2.8,i,17.4,-34.8,3.1,43.9*
Cc1ccc2c(c1)C1CC(C)(O2)N(c2cccc(C(=O)N3CCN(c4ccccn4)CC3)c2)C(=O)N1 (configuration not stated),-3.5,-0.4,-2.7,56.3*,6.7,0.4
COc1cccc(OC)c1C(=O)OCC(=O)Nc1cccnc1Cl,2.9,-1.5,-2.1,6.3,8.4,57.6*
CC(=O)Oc1c(/C=C(\C#N)C(N)=O)[nH]c2ccccc12,-10.1,-0.3,-4.5,-8.4,596.7*,-0.5
O=S(=O)(Cc1ncc(C(F)(F)F)cc1Cl)c1ccccc1,6.5,i,8.5,23.6,-2.9,1.0
CC(C)COc1ccc(C(=O)Nc2cc(S(=O)(=O)N3CCOCC3)ccc2N2CCCC2)cc1,/,0.5,/,/,6.0,-0.6
O=CN1N=C(c2ccccc2)CC1c1ccc(Cl)cc1 (configuration not stated),-1.2,i,-8.9,1.0,-16.8,-0.2
O=NN(CCc1ccncc1)c1ccc(OCc2ccccc2)cc1,0.1,-0.4,19.6,6.7,2.6,387.7*
CCC1Nc2ncnc(N3CCN(c4ccccc4)CC3)c2N(Cc2ccc(C)cc2)C1=O (configuration not stated),/,i,3.2,/,-11.3,-1.6
Cc1ccc(S(=O)(=O)N2CCOCC2)cc1NC(=O)CSc1nnnn1C1CC1,/,-0.2,/,/,2.6,/
O=C(C1=C(O)C(=O)N(CCc2ccccc2)C1c1ccncc1)c1cc2ccccc2o1 (configuration not stated),-2.0,-0.2,-8.8,1.4,3.8,-1.2
O=C1NC(=O)C(=Cc2ccccc2OCCOc2ccc([N+](=O)[O-])cc2)C(=O)N1,9.2,-0.4,/,1.1,-14.7,44.5*
CCc1ccccc1NNC(=O)c1snnc1C,2.0,i,1.7,9.6,8.1,-0.8
O=C1CC(N2CCN(C/C=C/c3ccccc3)CC2)C(=O)N1CCc1ccccc1 (configuration not stated),1.8,-0.4,-7.0,21.1,-2.6,-1.5
Cc1ccnc(NC(c2cccnc2)c2ccc3cccnc3c2O)c1 (configuration not stated),1.4,-0.5,1.7,28.8,1.8,-0.6
NS(=O)(=O)c1ccc(CNC(=O)COc2ccc3c4c(c(=O)oc3c2)CCCC4)cc1,-2.9,i,4.1,12.8,164.6*,0.5
Cc1ccc(C=C2C(=O)c3ccccc3C2=O)o1,-0.2,-0.4,8.2,-7.2,91.3*,0.3
